Data: PubChem BioAssay (EPA / NIEHS)
Several values for one entry are separate records, joined by “and”; a condition that tells them apart may be missing. Identical values can stand only once. The source holds several records for some structures; these can differ, active in one and inactive in another. Activity calls are given as the source filed them. The calls were made as follows: active = hit-call score of the fitted dose curve at least 0.9, where 1 is the maximum; inactive = score below 0.9.

The compounds below were run on KRT18 (gene 3875) (assay: BSK_BF4T_Keratin818: BioMAP Diversity Plus: BF4T Assay for Keratin 818 Biomarker Activity (AID 2284266)). Conditions: primary human bronchial epithelial cells with fibroblasts.
Method: BSK_BF4T is a cell-based, multiplexed-readout assay that uses bronchial epithelial cells and dermal fibroblasts, a human vascular primary cell, with measurements taken at 24 hours after chemical dosing in a microplate: 96-well plate.BSK_BF4T_Keratin818 is an assay component measured in the BSK_BF4T assay. It measures Keratin 8/18 antibody related to regulation of gene expression using ELISA technology.Data from the assay component BSK_BF4T_Keratin818 was analyzed at the endpoint, BSK_BF4T_Keratin818, in the positive analysis fitting direction relative to DMSO as the negative control and baseline of activity. Using a type of binding reporter, gain or loss-of-signal activity can be used to understand protein changes. To generalize the intended target to other relatable targets, this assay endpoint is annotated to the 'cell adhesion molecules' intended target family, where the subfamily is 'keratin'.
The levels of cell surface (or secreted, indicated by the prefix "s") biomarker endpoints were measured by ELISA. Overt cytotoxicity to cells in confluent adherent cultures (all systems other than the BT system) was assessed by measuring total protein levels using sulforhodamine B (SRB) staining in parallel cultures at the time of biomarker measurements, indicated as SRB endpoints. For proliferation assays for adherent cell types, individual cell types are cultured at sub-confluence and relative cell numbers quantified by SRB staining at time points optimized for each system (48 h: 3C and CASM3C systems; 72 h: BT and HDF3CGF systems; 96 h: SAg system). SRB was performed by staining cells with 0.1% SRB after fixation with 10% TCA and reading wells at 560 nm.Viability and proliferation of PBMC (T cells) was quantified by Alamar Blue reduction for the SAg and BT systems. For PBMC viability (referred to as PBMC Cytotoxicity within the assay endpoint names), cells were plated (75,000/well in a 96-well plate) and then chemical samples added for 1 h before addition of activators, SEB and TSST-1 (20 ng/mL final concentration each). Cells were incubated for 90 h. Then, Alamar Blue (20 uL/well) (Invitrogen, Cat DAL1100) was added for 6 h, and the plates were read with a fluorescence microplate reader at 546/580 nm (excitation/emission). For PBMC proliferation, cells were plated and activated as above but incubated for only 16 h prior to addition of Alamar Blue. Plates were read after 6 h.

| Compound | outcome | AC50 |
| --- | --- | --- |
| O=S(=O)(O)CCC(F)(F)C(F)(F)C(F)(F)C(F)(F)C(F)(F)C(F)(F)C(F)(F)C(F)(F)F | inactive | – |
| OCC(F)(F)C(F)(F)C(F)(F)CO | inactive | – |
| OCC(F)(F)C(F)(F)C(F)(F)C(F)(F)C(F)(F)C(F)(F)C(F)(F)C(F)(F)CO | inactive | – |
| CN(C(=O)C(F)(F)C(F)(F)C(F)(F)F)[Si](C)(C)C | inactive | – |
| CNS(=O)(=O)C(F)(F)C(F)(F)C(F)(F)C(F)(F)C(F)(F)C(F)(F)C(F)(F)C(F)(F)F | inactive | – |
| C=C(C)C(=O)OCC(F)(F)C(F)(F)C(F)(F)C(F)F | inactive | – |
| O=C(O)C(F)(F)OC(F)(F)C(F)(F)OC(F)(F)C(F)(F)OC(F)(F)F | inactive | – |
| O=S(=O)(OCC(F)(F)F)C(F)(F)C(F)(F)C(F)(F)C(F)(F)F | inactive | – |
| O=C(Cl)C(F)(F)C(F)(F)C(F)(F)C(F)(F)C(F)(F)C(F)(F)F | inactive | – |
| O=C(O)CCC(F)(F)C(F)(F)C(F)(F)F | inactive | – |
| FC(F)(F)C(F)(F)C(F)(F)C(F)(F)C(F)(F)C(F)(F)C(F)(F)CCI | inactive | – |
| O=S(=O)(O)CCC(F)(F)C(F)(F)C(F)(F)C(F)(F)F | inactive | – |
| O=C(O)C(F)(F)C(F)(F)C(F)(F)C(F)(F)C(F)(F)C(F)(F)C(F)F | inactive | – |
| NCC(F)(F)C(F)(F)C(F)(F)C(F)(F)C(F)(F)C(F)(F)F | inactive | – |
| NC(=O)C(F)(F)C(F)(F)C(F)(F)C(F)(F)C(F)(F)C(F)(F)C(F)(F)F | inactive | – |
| O=C(Cl)C(F)(F)C(F)(F)C(F)(F)C(F)(F)C(F)(F)C(F)(F)C(F)(F)F | inactive | – |
| COC(F)(C(F)F)C(F)(F)F (stereo not given) | inactive | – |
| NC(O)(C(F)(F)F)C(F)(F)F | inactive | – |
| C=CC(=O)OCCC(F)(F)C(F)(F)C(F)(F)C(F)(F)F | inactive | – |

| Compound | outcome | AC50 |
| --- | --- | --- |
| NS(=O)(=O)C(F)(F)C(F)(F)C(F)(F)C(F)(F)C(F)(F)C(F)(F)F | inactive | 30 µM (active) |
| O=C(O)CCC(F)(F)C(F)(F)C(F)(F)C(F)(F)C(F)(F)C(F)(F)C(F)(F)F | inactive | – |
| NC(=O)C(F)(F)C(F)(F)C(F)(F)F | inactive | – |
| C[Si](Cl)(Cl)CCC(F)(F)C(F)(F)C(F)(F)C(F)(F)C(F)(F)C(F)(F)F | inactive | – |
| O=C(F)C1(F)C(F)(F)C(F)(F)C(F)(F)C(F)(F)C1(F)F | inactive | – |
| FC(F)(F)C(F)(F)C(F)(F)CC1CO1 (stereo not given) | inactive | – |
| NC(=O)C(F)(F)C(F)(F)C(F)(F)C(F)(F)C(N)=O | inactive | – |
| OCCCC(F)(F)C(F)(F)C(F)(F)C(F)(F)C(F)(F)C(F)(F)C(F)(F)C(F)(F)F | – | 47.1 µM (active) and 33.9 µM (active) |
| FC(F)(F)C(F)(F)C(F)(F)C(F)(F)C(F)(F)C(F)(F)CC[Si](Cl)(Cl)Cl | inactive | – |
| O=S(=O)(Cl)C(F)(F)C(F)(F)C(F)(F)C(F)(F)C(F)(F)C(F)(F)C(F)(F)C(F)(F)F | inactive | 48.5 µM (active) |
| O=C(O)C(F)(F)C(F)(F)C(F)(F)OC(F)(C(F)(F)F)C(F)(F)F | inactive | – |
| NC(=O)C(F)(F)C(F)(F)C(F)(F)C(F)F | inactive | – |
| OC(O)C(F)(F)C(F)(F)F | inactive | – |
| OCCCCC(F)(F)C(F)(F)C(F)(F)C(F)(F)F | inactive | – |
| OCC(F)(F)C(F)(F)C(F)(F)C(F)(F)C(F)(F)C(F)(F)CO | inactive | – |
| NCC(F)(F)C(F)(F)C(F)(F)C(F)(F)C(F)(F)C(F)(F)C(F)(F)C(F)(F)F | inactive | – |
| CCOC(=O)CC(=O)C(F)(F)C(F)(F)F | inactive | – |
| OCC(O)CC(F)(F)C(F)(F)C(F)(F)C(F)(F)F (stereo not given) | inactive | – |
| CO[Si](C)(CCC(F)(F)C(F)(F)C(F)(F)C(F)(F)C(F)(F)C(F)(F)F)OC | inactive | – |
